# TRPV1 agonist: activates the human vanilloid receptor TRPV1. activation, % at 8.33 µM. TRPV1-expressing cells, Fluo-8 calcium influx, agonist mode. actives 0.19% (n = 320,000). Q8NER1; in the data active = activation above about 80%; inconclusive = between about 30% and that limit; also: 0% is about no effect
#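 TRPV1-expressing cells were cultured overnight at 35.5C and loaded with Fluo-8 calcium dye for 40 to 90 min at room temperature. After a 10 s baseline, compound was added and calcium influx was read kinetically for 3 min (ex 480/em 520 nm).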
# TRPV1 potentiator: human TRPV1 potentiation; Q8NER1; actives 0.02% (n = 320,000); potentiation, % at 8.33 µM; AID 540277; TRPV1-expressing cells, Fluo-8 calcium influx, capsaicin EC20 potentiation; in the data active = potentiation above about 80%; inconclusive = between about 30% and that limit; also: 0% is about no effect
#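 Cells expressing TRPV1 were dye-loaded with Fluo-8 and read kinetically: 10 s baseline, 3 min after compound (agonist portion), then 2 min after EC20 capsaicin (allosteric enhancer portion). Calcium-bound dye fluorescence at 480/520 nm.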
# RORgamma inh: ROR gamma (mouse) transcription inhibition; P51450; Drosophila S2 Gal4-RORgamma UAS-luciferase reporter, 20 h; Potency, µM (titrated, usually from 53.6 µM), for inactives: at the top dose activity change, negative = inhibition, actives largely listed as inhibitors; actives 5.4% (n = 310,000); AID 2551; also: potency is read from the fitted curve at half-maximal effect; % is scaled to controls: 0 for no effect and ±100 for the full control effect; nearly all actives have a fitted effect of over 60% in size
#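 Schneider cells (Drosophila), stable Gal4 DBD–ROR gamma + UAS-luc; 1 hr cmpd preincubation; Cu2+ induction 700 uM final; 20 hr ambient; luminescence.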
# VP16 counter: counter-screen for ROR gamma inhibitors: Gal4-VP16 reporter | Drosophila S2 Gal4-VP16 UAS-luciferase, luminescence, 20 h | Potency, µM (titrated, usually from 53.6 µM), for the others: at the top dose activity, negative = inhibition, most hits filed as inhibitors | actives 3.5% (n = 310,000) | AID 2546;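 also: Gal4-VP16 expression switched on by copper sulfate through the metallothionein promoter; potency is read from the fitted curve at half-maximal effect; % is scaled to controls: 0 for no effect and ±100 for the full control effect; nearly all actives have a fitted effect of over 50% in size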
# uPA surface inh: inhibitors of cell surface uPA generation; cell surface uPA generation assay, qHTS; Potency, µM (doses to about 38.3 µM), without a hit: top-dose activity change, negative = inhibition, usual class: inhibitors; actives 0.31% (n = 330,000); active = well fitted inhibition curve with a large enough effect; inconclusive = small, poorly fitted or top-dose-only effect; inactive = no such curve, though single readings can be large or run the other way; tested in mouse RAW 264.7 cells; also: potency is read from the fitted curve at half-maximal effect; % is scaled to controls: 0 for no effect and ±100 for the full control effect; nearly all actives have a fitted effect of over 55% in size
# The depositor's hits bear a star; ? = inconclusive; / = not tested or not shown; [ ] = another dose, or the depositor's remark. Shown are actives, neighbours in structure and some others; about 5.8% of the full set was active somewhere. Unless noted, calls follow the shape of the dose curve; as a rule, active = well fitted curve in the direction sought with a large enough effect; inconclusive = small, poorly fitted or top-dose-only effect, or another doubt; inactive = no such curve, though single readings can be large; an effect the other way counts as inactive or inconclusive.
SMILES,TRPV1 agonist,TRPV1 potentiator,RORgamma inh,VP16 counter,uPA surface inh
CCC(=O)Nc1ccc(Cl)c(NC(=S)NC(=O)c2cc3ccccc3o2)c1,-3,-5,?,3.5µM*,-12%
CC(C)(O)C(=O)NNC(=S)NCc1ccco1,-1,9,40%,6%,1%
Cc1cc(C(=O)COC(=O)c2ccccc2O)c(C)n1CC1CCCO1 (configuration not stated),?,-15,/,/,?
COc1ccc(C(=O)Nc2ccc(S(=O)(=O)N(C)c3ccccc3)cc2)cc1,/,/,/,/,2%
CCOC(=O)CCN1C(=O)[C@H]2[C@H]3[C@H](O)[C@H](O)C/C(=N/OC/C=C(\C)CCC=C(C)C)[C@H]3CC[C@@H]2C1=O,/,/,-5%[10 µM],-7%[10 µM],/
COC(=O)CC1=COC2OCC3=CC[C@@H]1C32 (some centres not stated),/,/,-9%[10 µM],-1%[10 µM],/
CCNC(=S)NCc1ccco1,2,-4,-15%,-3%,0%
Cc1ccc(-c2csc3ncnc(SCC(=O)NCC4CCCO4)c23)cc1 (configuration not stated),?,-21,/,/,13%
Cc1ccc(N=Cc2cc(Cc3ccccc3Cl)cc([N+](=O)[O-])c2O)c(O)c1,-5,9,6.3µM*,4.5µM*,8.9µM*
CCCCN(CCCC)C(=O)C1(P(=O)(c2ccccc2)c2ccccc2)CCC1,?,-25,11%,1%,2%
CN(C)S(=O)(=O)c1cccc(NC(=S)N/N=C/C(c2ccccc2)c2ccccc2)c1,0,-8,3.5µM*,5µM*,4%
COc1ccc(Oc2ncc3nc(-c4cc(F)cc(F)c4)c(=O)n(C[C@H]4CCCO4)c3n2)cc1,/,/,19%,-1%,/
Cc1nn(-c2ccccc2)c(Cl)c1/C=N/NC(=O)c1cccnc1,1,2,32%,20%,-2%
COc1ccc(CNCC(=O)Nc2cc(C)nn2-c2nc(C)cc(C)n2)cc1OC,-2,15,-12%,-1%,-5%
O=C(CSc1ncc(-c2ccccc2)n1CC1CCCO1)N1CCCCC1 (configuration not stated),-3,12,-2%,-1%,2%
Cc1c(CC(=O)NCCCC(=O)O)c(=O)oc2cc3c(cc12)CCC(C)(C)O3,0,2,5µM*,7.1µM*,6%
CC1CCCN(C(=O)CSc2ncccn2)C1 (configuration not stated),-2,?,-9%,0%,0%
COc1ccc(NC(=S)N(CCCN2CCOCC2)C(C)c2cc3ccccc3o2)cc1 (configuration not stated),-2,10,10µM*,-27%,4%
Cc1ccc(C)c(/C=C/C(=O)c2ccccc(=O)c2O)c1,2,17,3.2µM*,5µM*,-6%
Cn1nc(C(C)(C)C)cc1C(=O)NCc1ccc(N2CCCC2=O)cc1,0,?,?,0.56µM*,/
COc1cccc(/C=N/Nc2ccnc(=O)[nH]2)c1O,0,3,4µM*,8.9µM*,-11%
Clc1ccc(/C=N/NC(=Nc2ccccc2)c2ccccn2)c(Cl)c1,1,-1,13µM*,?,2%
CC(C)(C)C(=O)NNc1nc(-c2ccccc2)c2cc(Br)ccc2n1,11,4,-18%,4%,9%
Cc1ccc(OCCNC(=O)Cc2ccc(F)cc2)cc1,84*,-13,7%,-14%,16%
COc1cccc(OCc2nc3ccccc3[nH]2)c1,/,/,?,-7%,?
SMILES,TRPV1 agonist,TRPV1 potentiator,RORgamma inh,VP16 counter,uPA surface inh
COc1ccc(C(C)=O)cc1CS(=O)(=O)CC(=O)NCCc1c[nH]c2ccccc12,0,21,/,/,-1%
CO[C@H]1/C=C/O[C@@]2(C)Oc3c(C)c(O)c4c(O)c(c(/C=N/N5CCN(C)CC5)c(O)c4c3C2=O)NC(=O)/C(C)=C\C=C\[C@H](C)[C@H](O)[C@@H](C)[C@@H](O)[C@@H](C)[C@H](OC(C)=O)[C@@H]1C,/,/,9%,-5%,/
CCC(C)(O)C(=O)N[C@H]1CCCN1C(=O)/C=C/c1ccccc1 (some centres not stated),/,/,/,/,11%
C/C(=N\Nc1cccc2cccnc12)c1ccccn1,?,-4,0.63µM*,4µM*,-7%
NC(=O)C1(N2CCCCC2)CCN(C(=O)NC2CCCCC2)CC1,-1,-6,-1%,14%,5%
O=C(CCc1ccccc1)NC(=S)Nc1ccccc1[N+](=O)[O-],-2,-9,10µM*,11µM*,-2%
Cc1noc(C)c1C(=O)Nc1ccc(N(C)C)cc1,0,-18,4%,-9%,5%
CN1CCN(c2ccc(NC(=S)NC(=O)c3cccc4ccccc34)cc2)CC1,2,-3,?,?,?
Cc1ccc(CNCCCSc2nc(C)cc(C)n2)cc1,-1,1,?,2µM*,-21%
OCCN(CCCn1c(-c2ccncc2)nc2ccccc21)c1nc(CN2CCCCC2)cs1,3,15,-6%,-4%,-6%
CC1=NNC(=O)/C1=C\c1cn(-c2ccccc2)nc1-c1ccc(F)cc1,29,-5,4.5µM*,5µM*,-11%
C=CCOC(=O)C(C(=O)Cc1ccccc1)c1ccccc1 (configuration not stated),/,/,/,/,-5%
COc1cccc(OC)c1C(=O)NC(=S)N1CCN(c2ccc(C(F)(F)F)cc2[N+](=O)[O-])CC1,3,5,7.1µM*,22µM*,4%
CC(C)C(=O)Nc1sc2c(c1-c1nc3ccccc3[nH]1)CCCC2,?,-10,11µM*,0%,2%
COc1ccccc1Cn1c(C)nc2ccccc21,0,-1,14µM*,?,-4%
COc1cc(CNc2nnnn2C)ccc1OCc1ccc(F)cc1Cl,?,-12,-1%,-9%[10 µM],10%
Cc1c(Cl)cccc1NC(=S)N1CCOCC1,-2,-4,-31%,1%,-12%
CCSc1n[nH]c2nc3c(c(=O)n12)C1(CCCC1)Cc1ccccc1-3,4,21,14µM*,-3%,-8%
Cc1cc(Cl)c(S(=O)(=O)N2CCN(c3ccccn3)CC2)cc1OCC(=O)NC1CCCCC1,8,2,36%,-13%,-18%
Oc1c(C(Nc2ccccn2)c2cccnc2)cc(Cl)c2cccnc12 (configuration not stated),0,5,4µM*,4.5µM*,-1%
O=C(COc1cccc2ccccc12)NNC(=O)c1cccs1,2,12,-17%,-3%,-1%
Nc1nonc1C(=O)N/N=C/c1ccc(-c2cccc([N+](=O)[O-])c2)o1,-1,-1,-17%,2%,4%
